From PubChem BioAssay (NCI)
Compounds without any hit were thinned out: in the full panel of roughly 83,000, 20% have a hit.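 A percent growth of 40 corresponds to 60% growth inhibition; 0 means no net growth; -100 means all cells died. Active threshold: below 10.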 Active and inactive are the calls of the source.

How the values were obtained:
Assay in all cases: NCI-60 one-dose screen, 48 h (100 = growth as untreated, 0 = no growth, -100 = all killed)
Details in all cases: 10 µM unless noted
SK-MEL-2 melanoma = system: SK-MEL-2 melanoma
SN12C renal = system: SN12C renal
TK-10 renal = system: TK-10 renal
ACHN renal = system: ACHN renal
CAKI-1 renal = system: CAKI-1 renal
A498 renal = system: A498 renal
CCRF-CEM leukemia = system: CCRF-CEM leukemia
MOLT-4 leukemia = system: MOLT-4 leukemia
UO-31 renal = system: UO-31 renal

Measured: growth

O=C1/C(=C/c2ccccn2)SC(=S)N1N1CCOCC1
inactive: SK-MEL-2 melanoma 89.8% | SN12C renal 93.6% | TK-10 renal 98.5% | ACHN renal 99.5% | CAKI-1 renal 92.6% | A498 renal 102% | CCRF-CEM leukemia 84.2% | MOLT-4 leukemia 101%

O=C(NNc1nc2cc(F)ccc2n2c(CN3CCOCC3)ccc12)c1ccccc1
active: ACHN renal 8.05% | CAKI-1 renal 7.45% | A498 renal -22.4% | CCRF-CEM leukemia 3.36% | MOLT-4 leukemia 2.3%
inactive: SK-MEL-2 melanoma 34.6% | SN12C renal 10.1% | UO-31 renal 12.1% | TK-10 renal 46%

CC12OC(CC(O)C1O)n1c3ccccc3c3c4c(c5c6ccccc6n2c5c31)C(=O)N(CCN1CCCC1)C4=O (stereo not given)
inactive: SK-MEL-2 melanoma 31.9% | SN12C renal 14.9% | UO-31 renal 19.5% | TK-10 renal 21.2% | CAKI-1 renal 15.4% | A498 renal 17.8% | CCRF-CEM leukemia 20.3%
active: ACHN renal -38.1% | MOLT-4 leukemia -3.23%

COc1ccc(-c2cc(C(=O)N3N=C(c4ccc(N)cc4)CC3c3ccc(Cl)cc3)c3ccccc3n2)cc1 (stereo not given)
active: A498 renal -1.93%
inactive: SK-MEL-2 melanoma 20.1% | SN12C renal 41% | UO-31 renal 45.3% | TK-10 renal 35.6% | ACHN renal 43.6% | CAKI-1 renal 28.3% | CCRF-CEM leukemia 16.5% | MOLT-4 leukemia 20.5%

Brc1ccc(Nc2nc(Nc3cnc4ccccc4c3)c3[nH]cnc3n2)cc1
inactive: SK-MEL-2 melanoma 78.2% | SN12C renal 88.3% | UO-31 renal 70.3% | TK-10 renal 113% | ACHN renal 77.5% | CAKI-1 renal 82.9% | A498 renal 79.6% | MOLT-4 leukemia 78.3%

O=C(O)CCCCCCCCCCN1C(=O)/C(=C2/C(=O)N(CC(=O)O)c3ccc(Br)cc32)SC1=S
inactive: SK-MEL-2 melanoma 100% | SN12C renal 86.3% | UO-31 renal 72.8% | TK-10 renal 128% | ACHN renal 84.2% | CAKI-1 renal 83.8% | A498 renal 95.2% | CCRF-CEM leukemia 71.4% | MOLT-4 leukemia 34.2%

ClCCn1cnc2c(SCc3ccccc3)ncnc21
active: CAKI-1 renal 3.9%
inactive: SK-MEL-2 melanoma 120% | SN12C renal 57.5% | UO-31 renal 65.2% | TK-10 renal 83.5% | ACHN renal 49.4% | A498 renal 81.6% | CCRF-CEM leukemia 62.8% | MOLT-4 leukemia 45.8%

COc1ccc2c(c1)C(C)Cc1c(ncnc1-n1cnc3cc(C)ccc31)N2C (stereo not given)
active: A498 renal 6.42% | CCRF-CEM leukemia 7.96%
inactive: SK-MEL-2 melanoma 47.4% | SN12C renal 30.1% | UO-31 renal 43.5% | TK-10 renal 53.6% | ACHN renal 29% | CAKI-1 renal 23.2% | MOLT-4 leukemia 11%

Cc1ccc2c(c1)=C/C(=C\c1cc(-c3ccccc3)[nH]c1O)C(=O)N=2
inactive: SN12C renal 42.5% | UO-31 renal 55.4% | TK-10 renal 68.3% | ACHN renal 65.6% | CAKI-1 renal 42.3% | A498 renal 24.7% | CCRF-CEM leukemia 20% | MOLT-4 leukemia 18.8%
active: SK-MEL-2 melanoma 3.31%

O=C1/C(=C/c2c[nH]c(=O)[nH]c2=O)SC(=S)N1Cc1ccccc1
inactive: SK-MEL-2 melanoma 103% | SN12C renal 95.5% | UO-31 renal 75.8% | TK-10 renal 102% | ACHN renal 102% | CAKI-1 renal 93.6% | A498 renal 99.9% | CCRF-CEM leukemia 104% | MOLT-4 leukemia 103%

COC(=O)[C@]1(C)CCC[C@]2(C)[C@H]3C[C@@H]4[C@H]5[C@@H]6CC/C(=N\OCC/C(N)=N/O)[C@H]5[C@@]3(CC[C@H]21)CC4(C(C)C)O6
inactive: SK-MEL-2 melanoma 85.8% | SN12C renal 63.4% | UO-31 renal 50.1% | TK-10 renal 84.9% | ACHN renal 68.4% | CAKI-1 renal 65.1% | A498 renal 82.4% | CCRF-CEM leukemia 18.9% | MOLT-4 leukemia 28%

CN1C(=O)/C(=C/c2ccc(C(=O)Nc3ncc(Cc4cc(Cl)ccc4Cl)s3)cc2)SC1=S
inactive: SK-MEL-2 melanoma 101% | SN12C renal 87.7% | UO-31 renal 63.4% | TK-10 renal 79.6% | ACHN renal 58.8% | CAKI-1 renal 30.2% | A498 renal 77.4% | CCRF-CEM leukemia 62.9% | MOLT-4 leukemia 70.8%

CCN(CC)CCn1c2ccc(OC)cc2c2sc3cc(O)ccc3c(=O)c21
inactive: SK-MEL-2 melanoma 61.2% | SN12C renal 23.6% | UO-31 renal 23.9% | TK-10 renal 82.2% | CAKI-1 renal 58.1% | A498 renal 43.8% | CCRF-CEM leukemia 13.9%
active: ACHN renal 4.69% | MOLT-4 leukemia 8.27%

COc1ccc2c(c1)CC[C@@H]1[C@@H]2CC[C@]2(C)C3C(=CC(COC(C)=O)C4C(=O)N(c5ccc(Cl)cc5)C(=O)C43)C[C@@H]12 (stereo not given in full)
inactive: SK-MEL-2 melanoma 108% | SN12C renal 101% | UO-31 renal 79.1% | TK-10 renal 120% | ACHN renal 95.8% | CAKI-1 renal 108% | A498 renal 108% | CCRF-CEM leukemia 75.5% | MOLT-4 leukemia 63.9%

O=C(/C=C/c1ccco1)Nc1ncc(Cc2cc(Cl)ccc2Cl)s1
inactive: SK-MEL-2 melanoma 36.3% | SN12C renal 29.6% | UO-31 renal 36.6% | TK-10 renal 51.5% | ACHN renal 35.7% | CAKI-1 renal 36.5% | A498 renal 10.3% | CCRF-CEM leukemia 17.3% | MOLT-4 leukemia 14%

Cc1cc(N2CCN(CC(=O)Nc3ccc4c(ccn4Cc4ccccc4)c3)CC2)nc(N2CCOCC2)n1
active: CCRF-CEM leukemia 5.84%
inactive: SK-MEL-2 melanoma 93% | SN12C renal 87% | UO-31 renal 49% | TK-10 renal 88.2% | ACHN renal 100% | CAKI-1 renal 88% | A498 renal 22.9% | MOLT-4 leukemia 77.8%

C=C1C(=O)O[C@H]2[C@H]1CC/C(COC(=O)C(=O)c1c[nH]c3ccc(Cl)cc13)=C\CC[C@@]1(C)O[C@@H]21
active: SK-MEL-2 melanoma -58.9% | SN12C renal -86.8% | UO-31 renal -94.4% | TK-10 renal -96.4% | ACHN renal -84.3% | CAKI-1 renal -87.5% | A498 renal -87.4% | CCRF-CEM leukemia -41.3% | MOLT-4 leukemia -12.4%

C=C(C)[C@@H]1CC[C@]2(C)[C@H](C=CC3=C4C[C@@](C)(CO)CC[C@]4(C)CC[C@]32C)[C@@]1(C)CCCN
active: SK-MEL-2 melanoma -52.5% | SN12C renal -13.4% | TK-10 renal -68.4% | ACHN renal -94.9% | CAKI-1 renal -81.6% | CCRF-CEM leukemia 0.791% | MOLT-4 leukemia -10.5%
inactive: A498 renal 68.3%

Fc1cc2[nH]ncc2c2c3c(c(-c4cn[nH]c4C(F)(F)F)nc12)CCCC3
active: SK-MEL-2 melanoma -22.1% | SN12C renal 4.98% | UO-31 renal -7.31% | TK-10 renal -8.31% | ACHN renal 0.165% | CAKI-1 renal -7.15% | A498 renal -63.9%
inactive: MOLT-4 leukemia 10.9%

O=C(Nc1cccnc1Nc1ccc(Cl)cc1)c1cn(Cc2cccc(Oc3ccccc3)c2)nn1
inactive: SK-MEL-2 melanoma 61.8% | SN12C renal 46.4% | UO-31 renal 31.9% | TK-10 renal 82.4% | ACHN renal 55.2% | CAKI-1 renal 53.6% | A498 renal 26.6% | CCRF-CEM leukemia 39% | MOLT-4 leukemia 28.8%

Clc1ccc(-c2cc(-c3ccccc3)nc(N3CCN(CCCNc4ccnc5cc(Cl)ccc45)CC3)n2)cc1
inactive: SK-MEL-2 melanoma 12.4% | TK-10 renal 40.5% | A498 renal 69.5%
active: SN12C renal -90.2% | UO-31 renal -52% | ACHN renal 3.37% | CAKI-1 renal -31.5% | CCRF-CEM leukemia 2.6% | MOLT-4 leukemia 2.31%

O=C(Nc1cc(Cl)ccc1O)c1ccccc1Nc1ccnc(C(F)(F)F)c1
inactive: SK-MEL-2 melanoma 31.8% | TK-10 renal 74.5% | CAKI-1 renal 72.1% | A498 renal 53.7%
active: SN12C renal 3.5% | UO-31 renal 1.11% | ACHN renal 7.95% | CCRF-CEM leukemia -2.43% | MOLT-4 leukemia -25%

N#Cc1ccc(/C=C/c2cn(-c3ccccc3)nc2-c2cccc([N+](=O)[O-])c2)cc1
inactive: SK-MEL-2 melanoma 76.3% | SN12C renal 48.1% | UO-31 renal 79.3% | TK-10 renal 76.9% | ACHN renal 32.7% | CAKI-1 renal 71.1% | A498 renal 97% | CCRF-CEM leukemia 88.3% | MOLT-4 leukemia 97.6%

COc1ccc2c(c1)c(-c1nc(-c3ccc4ccccc4c3)cs1)cn2C
inactive: SK-MEL-2 melanoma 108% | SN12C renal 93.6% | UO-31 renal 70.6% | TK-10 renal 102% | ACHN renal 87.4% | CAKI-1 renal 83.6% | A498 renal 86.8% | CCRF-CEM leukemia 88.7% | MOLT-4 leukemia 84%

O=C(/C=C/c1ccccc1Cl)c1cccc(OCCCCOc2cccc(C(=O)/C=C/c3ccccc3Cl)c2)c1
inactive: SK-MEL-2 melanoma 110% | SN12C renal 95.8% | UO-31 renal 83.9% | TK-10 renal 118% | ACHN renal 98.4% | CAKI-1 renal 93.4% | A498 renal 109% | CCRF-CEM leukemia 91.8% | MOLT-4 leukemia 93.9%

O=C(NCc1ccc(Cn2c(=O)sn(-c3ccccc3)c2=O)cc1)OCc1ccc2cccc(O)c2n1
inactive: A498 renal 39.3%
active: SK-MEL-2 melanoma -5.7% | SN12C renal -46.1% | UO-31 renal -99.6% | TK-10 renal -81.2% | ACHN renal -99.9% | CAKI-1 renal -85.9% | CCRF-CEM leukemia 0.307% | MOLT-4 leukemia -24.8%
